Where “and” joins values, the source holds several entries; their conditions need not be identical. Equal entries are not always repeated. Records with an inconclusive call do not appear. Entries that show only a call come without a potency. A number with no mark means an inactive call. Calls of active or inactive are those of the source. The call rests on the fitted dose curve; in most records, active means well fitted curve in the direction sought with a large enough effect; inconclusive means small, poorly fitted or top-dose-only effect, or another doubt; inactive means no such curve, though single readings can be large; an effect the other way counts as inactive or inconclusive.
Key:
[1] = target: Cellular tumor antigen p53 (Homo sapiens) (UniProt P04637); assay: Primary qHTS for small molecule compounds that upregulate eGFP-tagged delta133p53alpha (in N-terminal) cells. (AID 2060322); conditions: NCI-H358 eGFP-delta133p53alpha fluorescence, 24 h; activation: hits give high values; further: nearly all actives have a fitted effect of over 75% in size; further: potency means the concentration at half of the fitted maximal effect; on activation: series mostly up to about 56 µM
Summary of the method: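 NCI-H358 cells pre-induced 24 h with 10 ng/ml doxycycline to express N-terminal eGFP-delta133p53alpha, then dosed 24 h at 37C without doxycycline; fixed, Hoechst-stained, GFP intensity by laser scanning cytometry, normalized to DMSO (0%) and 57.5 uM 5-azacytidine (100%).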

[2] = target: Aldehyde dehydrogenase, mitochondrial (Homo sapiens) (UniProt P05091); assay: qHTS for Inhibitors of the Aldehyde Dehydrogenase Family (ALDH2) Primary screen (AID 2061308); further: nearly all actives have a fitted effect of over 55% in size
[3] = target: Retinaldehyde dehydrogenase 3 (Homo sapiens) (UniProt P47895); assay: qHTS for Inhibitors of the Aldehyde Dehydrogenase Family (ALDH1A3) Primary screen (AID 2061315)
[4] = BET inhibitor-based combinations targeting novel dependencies in MECOM-rearranged (r) AML: SET-2 cell line (AID 2202231); conditions: SET-2 AML cells viability, CellTiter-Glo luminescence, 48 h; viability: hits give low values, series mostly up to about 46 µM; further: nearly all actives have a fitted effect of over 35% in size
Summary of the method: (§1)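 A 48 hr incubation preceded viability reading by CellTiter-Glo, with 15 min room-temperature development. Dose series had 11 points; normalization used DMSO and empty wells; AUC was computed and mean-centered per line as Z-AUC.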

[5] = BET inhibitor-based combinations targeting novel dependencies in MECOM-rearranged (r) AML: UCSD-AML1 cell line (AID 2202235); further: nearly all actives have a fitted effect of over 40% in size; further: potency means the concentration at half of the fitted maximal effect
Summary of the method: (§2)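 Each compound is tested in an 11-point concentration series against 500 seeded cells/well for 48 hr. The luminescent viability signal is normalized to DMSO and blank wells, then reduced to AUC and a cell-line-centred Z-AUC.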

[6] = BET inhibitor-based combinations targeting novel dependencies in MECOM-rearranged (r) AML: AML-194 cell line (AID 2202237; further: nearly all actives have a fitted effect of over 40% in size; further: potency means the concentration at half of the fitted maximal effect)
Summary of the method: as §1

[7] = BET inhibitor-based combinations targeting novel dependencies in MECOM-rearranged (r) AML: OCI-AML3 cell line (AID 2202232); conditions: Potency: OCI-AML3 viability; further: nearly all actives have a fitted effect of over 35% in size; further: potency means the concentration at half of the fitted maximal effect
Summary of the method: as §1

[8] = BET inhibitor-based combinations targeting novel dependencies in MECOM-rearranged (r) AML: HNT-34 cell line (AID 2202234); further: potency means the concentration at half of the fitted maximal effect; nearly all actives have a fitted effect of over 35% in size
Summary of the method: as §2

[9] = BET inhibitor-based combinations targeting novel dependencies in MECOM-rearranged (r) AML: AML-191 cell line (AID 2202236; further: nearly all actives have a fitted effect of over 35% in size; further: potency means the concentration at half of the fitted maximal effect)
Summary of the method: as §1

[10] = BET inhibitor-based combinations targeting novel dependencies in MECOM-rearranged (r) AML: MV-4-11 cell line (AID 2202233); further: nearly all actives have a fitted effect of over 45% in size; further: potency means the concentration at half of the fitted maximal effect
Summary of the method: as §2

Cellular tumor antigen p53 (Homo sapiens), sequence (P04637 whole entry, looked up): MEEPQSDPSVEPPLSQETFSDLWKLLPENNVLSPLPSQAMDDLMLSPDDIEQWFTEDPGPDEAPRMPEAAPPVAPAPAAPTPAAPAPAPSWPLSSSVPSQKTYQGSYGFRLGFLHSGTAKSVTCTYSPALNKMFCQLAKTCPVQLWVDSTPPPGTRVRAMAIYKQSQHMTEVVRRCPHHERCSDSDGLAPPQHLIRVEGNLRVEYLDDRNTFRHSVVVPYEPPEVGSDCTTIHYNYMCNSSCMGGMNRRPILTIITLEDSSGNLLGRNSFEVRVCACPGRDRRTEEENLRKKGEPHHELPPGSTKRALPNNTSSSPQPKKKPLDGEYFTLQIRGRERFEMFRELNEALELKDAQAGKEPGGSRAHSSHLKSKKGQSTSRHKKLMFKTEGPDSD

| SMILES | activation [1] | Potency [2] | Potency [3] | viability [4] [%] | Potency [5] | Potency [6] | Potency [7] | Potency [8] | Potency [9] | Potency [10] | Potency [1] |
| --- | --- | --- | --- | --- | --- | --- | --- | --- | --- | --- | --- |
| C[C@H](c1ccc(F)cc1CCCC(=O)O)N(c1cc(F)ccc1F)S(=O)(=O)c1ccc(Cl)cc1 | -2.61% and 2.68% | inactive | inactive | 113 | inactive | inactive |  |  |  |  |  |
| C[C@@H]1CCN(C(=O)N2CCCC2)C[C@@H]1N(C)c1ncnc2[nH]ccc12 | -10.7% | inactive | inactive |  | 0.934 µM (active) |  | inactive | 16.6 µM (active) |  |  |  |
| COc1ccc(-c2c(-c3ccc(O)cc3O)n[nH]c2C)cc1 | -3.77% | inactive | inactive |  | inactive | inactive | inactive |  | inactive |  |  |
| Nc1cccc(S(=O)(=O)N2CCCN(S(=O)(=O)c3ccc4c(c3)OCCO4)CC2)c1 | 17.7% | inactive | inactive |  |  | inactive | inactive |  |  | inactive |  |
| O=C(O)c1ccc(Nc2ncc3c(n2)-c2ccc(Cl)cc2C(c2c(F)cccc2F)=NC3)cc1 | 139% and 6.25% | inactive | inactive |  |  |  |  |  |  | 0.934 µM (active) |  |
| Nc1nccc(Oc2ccc(NC(=O)c3c[nH]cc(-c4ccc(F)cc4)c3=O)cc2F)c1Cl |  | inactive | inactive |  |  |  | 20.9 µM (active) | 18.6 µM (active) | 9.34 µM (active) | 0.0372 µM (active) | 43.2 µM (active) and 30.1 µM (active) |
| Cc1[nH]c(/C=C2\C(=O)Nc3ccc(F)cc32)c(C)c1C(=O)NCCN1CCCC1 |  | inactive | inactive |  |  | 7.23 µM (active) | 8.11 µM (active) | 3.62 µM (active) | 6.45 µM (active) | 0.0323 µM (active) | 2.69 µM (active) |
| Cc1cc(F)c(C(=O)Nc2cccc(-c3nncn3C(C)C)n2)cc1-n1cnc(C2CC2)c1 | 35% | inactive | inactive |  | 16.6 µM (active) |  |  | 20.9 µM (active) | 18.6 µM (active) | 10.5 µM (active) |  |
| CC(C)(C)c1cc(NC(=O)Nc2ccc(-c3cn4c(n3)sc3cc(OCCN5CCOCC5)ccc34)cc2)no1 | 10.5% and 25% | inactive | inactive |  | inactive | 14.8 µM (active) | 4.68 µM (active) |  | 4.68 µM (active) | 0.003 µM (active) |  |
| CCOc1ccn(-c2ccc(F)cc2)c(=O)c1C(=O)Nc1ccc(Oc2ccnc(N)c2Cl)c(F)c1 | 49.1% | inactive | inactive |  | inactive |  |  | 11.8 µM (active) | 8.33 µM (active) | 1.48 µM (active) |  |
| Nc1ncnc2c1ncn2[C@@H]1O[C@H](CO)C[C@H]1O |  | inactive | inactive |  |  | inactive | inactive |  | inactive | inactive | 12 µM (active) |
| Cc1csc(-c2nnc(Nc3ccc(Oc4ncccc4-c4ccnc(N)n4)cc3)c3ccccc23)c1 | 19.6% | inactive | inactive |  | 0.296 µM (active) |  | 1.86 µM (active) |  |  |  |  |
| CC1=C(C(=O)Nc2cc3cn[nH]c3cc2F)C(c2ccc(C(F)(F)F)cc2)CC(=O)N1 (configuration not stated) | -14.3% and -24.1% | inactive | inactive |  |  | inactive | 2.95 µM (active) |  |  |  |  |
| CN(C)CC(=O)N1CCC(c2ccc(NC(=O)c3ncc(C#N)[nH]3)c(C3=CCCCC3)c2)CC1 | -0.715% | inactive | inactive |  | 5.25 µM (active) |  |  | 10.5 µM (active) |  | 0.148 µM (active) |  |
| CCN(CCCOc1ccc2c(Nc3cc(CC(=O)Nc4cccc(F)c4)[nH]n3)ncnc2c1)CCOP(=O)(O)O | 15.2% | inactive | inactive |  | inactive | 0.662 µM (active) | 0.468 µM (active) |  |  |  |  |
| CC(C)(O)CCc1ccc(OCc2cc(-c3cccc(OC(F)F)c3)c3ncccc3c2)cc1 | 8.96% | inactive | inactive |  |  |  |  |  |  | 18.6 µM (active) |  |
| COc1cc(F)c(F)c(Nc2ccc(I)cc2F)c1NS(=O)(=O)C1(C[C@H](O)CO)CC1 | 4.11% | inactive | inactive |  | 0.662 µM (active) |  | 0.166 µM (active) | 1.32 µM (active) |  |  |  |
| CC(C)(C)Cn1c(N)nc2ccc(-c3[nH]c(C(C)(C)C)nc3-c3ccc(F)cc3)nc21 | -1.62% | inactive | inactive |  | inactive |  |  | 23.5 µM (active) |  | 18.6 µM (active) |  |
| Cc1cccc(Nc2nc(-c3ccncc3)cs2)c1 | 11.1% and -1.43% | inactive | inactive |  | inactive | inactive | inactive |  |  |  |  |
